Results filed as inconclusive are left out. Calls of active or inactive are those of the source. Calls follow the shape of the dose curve; as a rule, active = well fitted inhibition curve with a large enough effect in the repeat runs; inconclusive = weak or mixed curves; inactive = no such curve, though single readings can be large or run the other way.
What follows are compounds tested against Cytochrome P450 2D6 (Homo sapiens) (UniProt P10635) (assay: Cytochrome P450 Family 2 Subfamily D Member 6 (CYP2D6) small molecule antagonists: luciferase reporter qHTS assay (AID 1671196; also: nearly all actives have a fitted effect of over 50% in size)). Conditions: P450-Glo CYP2D6 enzyme assay, luciferin luminescence, 1 h; series mostly up to 115 µM; activity change, negative = inhibition: at the top concentration.
Cytochrome P450 2D6 (Homo sapiens), sequence (P10635 whole entry, looked up): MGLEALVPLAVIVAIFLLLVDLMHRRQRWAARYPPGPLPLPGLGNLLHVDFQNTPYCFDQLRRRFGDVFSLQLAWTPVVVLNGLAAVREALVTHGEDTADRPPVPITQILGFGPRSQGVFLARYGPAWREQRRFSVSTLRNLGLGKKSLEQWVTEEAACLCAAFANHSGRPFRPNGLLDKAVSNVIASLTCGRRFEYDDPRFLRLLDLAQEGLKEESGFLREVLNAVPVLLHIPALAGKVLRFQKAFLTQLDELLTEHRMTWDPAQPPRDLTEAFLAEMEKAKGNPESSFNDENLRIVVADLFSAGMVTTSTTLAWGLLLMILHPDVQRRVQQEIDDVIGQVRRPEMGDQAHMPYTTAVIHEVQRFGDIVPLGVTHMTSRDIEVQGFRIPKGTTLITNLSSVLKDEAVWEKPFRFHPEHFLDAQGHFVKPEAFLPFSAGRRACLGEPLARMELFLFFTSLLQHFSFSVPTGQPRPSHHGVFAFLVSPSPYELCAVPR
How it was run: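 Test chemicals meet CYP2D6 plus proluciferin substrate (10 min, RT); NADPH regenerating solution then drives turnover for 1 h. Detection reagent halts the reaction; luminescence measured after 20 min.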
`C=C1[C@H]2CC[C@@H]3[C@H]2C(C)(C)CCC[C@]13C` was tested, and the “activity change, negative = inhibition” value was -7.61% (inactive).
In the case of `C1CCCNCCC1`, the “activity change, negative = inhibition” value is reported as -12.2% (inactive).
With `Cc1ccc(C(C)OC(=O)C2(C)CCC(C(=O)O)C2(C)C)cc1` (stereo not given) the “activity change, negative = inhibition” value was -7.57% [at 53 µM] (inactive).
`O=[N+]([O-])c1cccc(S(=O)(=O)O)c1` was tested, and the Potency was 7.21 µM (active).
With `Cc1ccc(N=Nc2c(O)c(C(=O)O)cc3ccccc23)c(S(=O)(=O)O)c1` the “activity change, negative = inhibition” value was 5.99% [at 53 µM] (inactive).
For `CN(Cc1ccc(C(C)(C)C)cc1)Cc1cccc2ccccc12`, the Potency was 0.347 µM (active).
With `Nc1ccccc1S(=O)(=O)c1ccccc1` the “activity change, negative = inhibition” value was -24.7% (inactive).
With `OCCN1CCN(CCCN2c3ccccc3C=Cc3ccccc32)CC1` the Potency was 13.8 µM (active).
For `O=C(OCCCCCCOC(=O)c1ccccc1)c1ccccc1`, the “activity change, negative = inhibition” value was -1.19% (inactive).
In the case of `Nc1ccc(N)c2c1C(=O)c1ccccc1C2=O`, the Potency is reported as 35.6 µM (active).
% is scaled to controls: 0 for no effect and ±100 for the full control effect; potency is read from the fitted curve at half-maximal effect.
